In article PMC5540273 (PLoS ONE, 2017):

Legend:
Conditions in all cases: concentration: 1 μM, replicates: in singlicate; n = 1
EPHA7 = system: EPHA7
EPHA8 = system: EPHA8
EPHB1 = system: EPHB1
EPHB2 = system: EPHB2
EPHB3 = system: EPHB3
EPHB4 = system: EPHB4
EPHB6 = system: EPHB6
ERBB2 = system: ERBB2
ERBB3 = system: ERBB3
ERBB4 = system: ERBB4
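Further: KINOMEscan kinase panel screen.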

Structure (SMILES)	%Inh (EPHA7)	%Inh (EPHA8)	%Inh (EPHB1)	%Inh (EPHB2)	%Inh (EPHB3)	%Inh (EPHB4)	%Inh (EPHB6)	%Inh (ERBB2)	%Inh (ERBB3)	%Inh (ERBB4)
Cc1ccc(NC(=O)c2ccnc(N3CCCCC3)c2)cc1-c1ccc(C(=O)NCC2CC2)cc1 [GW775610]	0%	0%	0%	0%	0%	0%	5%	21%	0%	19%
Cc1ccc(-c2ccc3occ(-c4ccc(S(C)=O)cc4)c3c2)nn1 (stereo not drawn)	0%	0%	0%	14%	14%	6%	0%	0%	0%	3%
CC(=O)Nc1cn2nc(Oc3cccc(NC(=O)c4cccc(C(F)(F)F)c4)c3)ccc2n1	7%	99.5%	95.1%	98.6%	5%	90.9%	98.1%	6%	41%	4%
CCNC(=O)/C=C/c1n[nH]c2cc(Sc3ccccc3C(=O)NC)ccc12	0%	0%	0%	1%	10%	14%	20%	16%	3%	1%
Cl.Cl.NC(CNC(=O)c1cc(Br)c(-c2ccnc3[nH]ccc23)s1)c1ccccc1 (stereo not drawn) [GSK1322949]	10%	24%	27%	15%	0%	3%	75%	24%	18%	0%
CN(c1ccc(NC(=O)Nc2cccc(Cl)c2)cc1)c1ccnc(N)n1.Cl [GW830707]	40%	22%	34%	36%	62%	61%	76%	0%	17%	29%
Fc1cc(Cl)ccc1Nc1ccnc2cc(-c3ccc(CN4CCOCC4)o3)ccc12 [GW560109]	59%	90.2%	50%	44%	15%	55%	91.7%	34%	80%	25%
CN(C)CCNS(=O)(=O)c1ccc(-c2ccnc3[nH]ccc23)cc1 [GSK977620]	7%	3%	16%	0%	0%	0%	0%	0%	0%	30%
NCCC(NC(=O)c1cc(Br)c(-c2ccnc3[nH]ccc23)s1)c1ccccc1.O=C(O)C(F)(F)F.O=C(O)C(F)(F)F (stereo not drawn) [GSK1307810]	3%	11%	4%	0%	0%	0%	27%	39%	19%	21%
CCNc1nccc(-c2c(-c3ccc(F)cc3)ncn2C2CCN(C)CC2)n1	0%	0%	0%	0%	0%	0%	9%	0%	9%	0%
Cc1ccc(O)cc1Nc1ccnc2cc(-c3ccc(CN4CCCCC4)o3)ccc12 [GW557777]	0%	99.7%	100%	98.9%	95.3%	99.7%	83%	0%	7%	0%
Cl.Cl.NCC(NC(=O)c1cc(-c2cccnc2)c(-c2ccnc3[nH]ccc23)s1)c1ccccc1 (stereo not drawn) [GSK1323434]	17%	33%	23%	22%	0%	18%	21%	58%	1%	48%
CN(c1ccc(F)c(NC(=O)c2cccc(OC(C)(C)C#N)c2Cl)c1)c1ccc2nc(NC(=O)C3CC3)sc2n1	0%	41%	10%	2%	0%	14%	88%	66%	9%	67%
Cn1cc(-c2ccc3c(c2)CCN3C(=O)Cc2cc(F)cc(F)c2F)c2c(N)ncnc21 [GSK2634140]	3%	8%	14%	0%	11%	0%	87%	31%	0%	41%
O=C(Nc1n[nH]c2nc(-c3ccccc3)ccc12)C1CC1 [SB-708999]	7%	9%	0%	20%	11%	3%	41%	35%	67%	0%
CN(C)c1ncnc2nc[nH]c12 [SKF-31736]	0%	0%	0%	0%	0%	0%	0%	24%	13%	0%
O=C(Nc1n[nH]c2nc(-c3cccc(O)c3)ccc12)C1CC1 [SB-711805]	11%	30%	14%	0%	1%	5%	48%	0%	0%	0%

Structure (SMILES)	%Inh (EPHA7)	%Inh (EPHA8)	%Inh (EPHB1)	%Inh (EPHB2)	%Inh (EPHB3)	%Inh (EPHB4)	%Inh (EPHB6)	%Inh (ERBB2)	%Inh (ERBB3)	%Inh (ERBB4)
COc1cc(Nc2nccc(N3CCC(NC(=O)Nc4ccc5c(c4)OCO5)C3)n2)cc(OC)c1OC (stereo not drawn) [GSK1379766]	0%	3%	7%	0%	6%	0%	97.6%	0%	0%	31%
COC(=O)Nc1nc2ccc(Oc3ccc(CC(=O)Nc4cc(C(F)(F)F)ccc4F)cc3)cc2[nH]1 [GW680903]	9%	64%	32%	26%	9%	20%	22%	30%	12%	7%
CN(c1ccc(NC(=O)N2CCN(CCCN3CCOCC3)CC2)cc1)c1ccnc(Nc2ccc(CS(C)(=O)=O)cc2)n1.Cl [GW830899]	0%	0%	0%	4%	0%	22%	81%	2%	17%	0%
COc1ccc(C)c(Nc2ccnc(Nc3ccc(-c4cnc[nH]4)cc3)n2)c1.Cl [GW784041]	6%	26%	14%	21%	17%	60%	69%	0%	89%	0%
Nc1ncc(-c2ccc3nccc(-c4ccncc4)c3c2)cc1S(=O)(=O)N1CCCCC1 [GSK1693850]	3%	8%	0%	15%	0%	8%	43%	31%	0%	20%
Cc1cccc(Nc2nc(N[C@H]3CCCC[C@H]3N)ncc2C(N)=O)c1.Cl [GSK986310]	21%	9%	32%	25%	15%	4%	17%	20%	0%	21%
Cn1cc(-c2ccc3c(c2)CCN3C(=O)Cc2cc(F)cc(C(F)(F)F)c2)c2c(N)ncnc21 [GSK2635225]	2%	2%	21%	15%	12%	8%	44%	10%	0%	0%
CN1CCN(Cc2ccc(NC(=O)Nc3ccc(N(C)c4ccnc(Nc5ccc(CS(C)(=O)=O)cc5)n4)cc3)cc2)CC1.Cl [GW827654]	10%	77%	11%	28%	0%	0%	94.5%	48%	45%	33%
Cc1ccc(Nc2ccnc(Nc3ccc(C)c(F)c3)n2)cc1O.Cl [GW582868]	0%	26%	1%	0%	0%	8%	0%	19%	13%	9%
O=C(O)C(F)(F)F.O=c1[nH]ccc2nc(N[C@@H]3CCNC3)nc(Nc3ccc4c(c3)S(=O)(=O)CC4)c12 [GSK2181306]	27%	24%	9%	0%	5%	8%	19%	8%	0%	0%
CC(C)(C)c1ccc(C(=O)Nc2cn3cc(-n4ccnc4)ccc3n2)cc1	0%	0%	3%	8%	0%	0%	2%	29%	8%	37%
Nc1ncnc2scc(-c3ccc(NC(=O)Cc4cc(F)ccc4F)cc3)c12.O=C(O)C(F)(F)F [SB-731254-M]	4%	0%	0%	15%	0%	5%	98.8%	39%	0%	53%
Cc1ccc(C)c(NC(=O)Nc2ccc(C)c(-c3ccc(C(=O)Nc4ccncc4)cc3)c2)c1 [GSK1398473]	3%	46%	23%	32%	12%	14%	0%	0%	0%	44%
c1ccc(Oc2ccc(Nc3ccnc4cc(-c5ccc(CN6CCCCC6)o5)ccc34)cc2)nc1 [GW567143]	0%	12%	6%	0%	4%	7%	66%	18%	96%	51%
CCn1cnc2c(NCc3ccccc3)ncnc21 [SKF-96418]	0%	0%	0%	0%	0%	0%	0%	24%	28%	4%
COc1cccc(NC(=O)NCCNc2ccnc(Nc3ccc(F)cc3)n2)c1 [GSK1379879]	0%	2%	5%	0%	8%	19%	14%	39%	24%	20%
